# Compound activity as filed in PubChem BioAssay.
# A selection: hits, their analogues and other compounds. The true share with any hit is near 10%.
# hNpr1 antagonist – antagonists of human natriuretic peptide receptor Npr1; Potency, µM (top dose mostly 46.3 µM), for the others: at the highest dose activity change, negative = inhibition, most hits filed as inhibitors; hit rate 1.6% among 76,000; P16066; AID 1347048; HEK293 hNpr1 GloSensor cGMP, ANP-stimulated luminescence; calls by dose curve; note: % is set by controls: 0 for no effect and ±100 for the full control effect; nearly all actives have a fitted effect of over 60% in size
#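 HEK293 cells stably expressing human Npr1 and cGMP GloSensor pGS-40F, loaded 2 h with 2% GloSensor reagent, given compound 30 min at room temperature. Luminescence read before and 20 min after 0.1 nM hNppA.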
# 3T3 cytotox – NIH 3T3 cell cytotoxicity | Potency, µM (doses to about 96.7 µM), for the others: at the highest dose activity change, negative = cytotoxicity, hits mostly inhibitors | NIH 3T3 viability, CellTiter-Glo ATP luminescence, 48-72 h | hit rate 4.3% among 94,000; note: % is set by controls: 0 for no effect and ±100 for the full control effect; nearly all actives have a fitted effect of over 55% in size
#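 Viability of NIH 3T3 cells after 48 or 72 hr compound treatment at 37 °C was assessed by CellTiter-Glo, with luminescence imaged following a 10 min room-temperature step.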
# HEK cytotox – cytotoxic compounds in HEK 293 cells | HEK 293 viability, ATP luminescence (CellTiter-Glo), 48-72 h | Potency, µM (top dose mostly 115 µM), for inactives: at the top dose activity change, negative = cytotoxicity, usual class: inhibitors | hit rate 6.6% among 94,000; note: % is set by controls: 0 for no effect and ±100 for the full control effect; nearly all actives have a fitted effect of over 60% in size
#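 qHTS cytotoxicity; HEK 293, 250 cells/well; compound pinned; 48 or 72 hr, 37 degree Celsius, 5% CO2, 95% humidity; CellTiter-Glo, 10 min RT; luminescence (ATP).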
# FLuc inh – inhibitors of firefly (Photinus pyralis) luciferase; hit rate 2.5% among 76,000; Potency, µM (top dose mostly 115 µM), actives largely listed as inhibitors; purified P. pyralis luciferase, luminescence, biochemical; note: % is set by controls: 0 for no effect and ±100 for the full control effect; nearly all actives have a fitted effect of over 65% in size
#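 Luminescence read by CCD imager after adding enzyme (10nM final) to wells holding compound, titrated in qHTS. Substrates 10uM each D-luciferin and ATP; buffer 50mM Tris acetate pH 7.5, 10mM Mg acetate, Tween-20, BSA.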
# GPT2 inhibitor – GPT2 alanine aminotransferase inhibition; Q8TD30; Recombinant GPT2, coupled pyruvate oxidase/HRP Amplex Red fluorescence; Potency, µM (top dose mostly 57.7 µM), for inactives: top-dose activity change, negative = inhibition, hits mostly inhibitors; hit rate 0.25% among 100,000; note: % is set by controls: 0 for no effect and ±100 for the full control effect; nearly all actives have a fitted effect of over 60% in size
# Target sequence (Q8TD30 whole entry, looked up): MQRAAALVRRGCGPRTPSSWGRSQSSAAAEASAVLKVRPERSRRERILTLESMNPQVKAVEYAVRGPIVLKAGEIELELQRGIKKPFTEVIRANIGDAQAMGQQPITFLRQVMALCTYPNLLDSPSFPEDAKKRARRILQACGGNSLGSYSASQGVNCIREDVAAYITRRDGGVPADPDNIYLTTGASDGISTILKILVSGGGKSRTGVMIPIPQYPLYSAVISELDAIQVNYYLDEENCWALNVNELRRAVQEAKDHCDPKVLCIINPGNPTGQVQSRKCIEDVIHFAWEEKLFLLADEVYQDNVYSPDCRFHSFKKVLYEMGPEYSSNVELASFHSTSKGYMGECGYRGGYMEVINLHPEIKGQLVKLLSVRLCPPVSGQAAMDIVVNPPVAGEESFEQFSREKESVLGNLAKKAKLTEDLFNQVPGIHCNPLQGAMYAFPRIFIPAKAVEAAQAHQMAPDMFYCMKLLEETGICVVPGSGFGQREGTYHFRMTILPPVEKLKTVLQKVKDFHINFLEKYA
#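 Fluorescence of coupled pyruvate oxidase/HRP/Amplex Red system (50uM Amplex, 30 min, dark) reports pyruvate formed by GPT2. Enzyme reaction: 10ng/uL GPT2, 2mM L-alanine, 250uM a-KG, 30 min room temperature, pH 7.5; 50uM AOA control.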
# NPR1 antag cnf – confirmation of human Npr1 natriuretic peptide receptor antagonists. shares compounds with hNpr1 antagonist. HEK293 hNpr1 cGMP GloSensor luminescence, ANP-stimulated. Potency, µM (titrated, usually from 57.6 µM), for inactives: at the highest dose activity change, negative = inhibition, actives largely listed as inhibitors. hit rate 76% among 1,400; calls by dose curve; note: nearly all actives have a fitted effect of over 70% in size
# Npr2 selectivity – hNpr2 antagonism, selectivity versus Npr1. shares compounds with hNpr1 antagonist. hit rate 67% among 1,400. Potency, µM (doses to about 57.6 µM), without a hit: at the top dose activity change, negative = inhibition, most hits filed as inhibitors. HEK293 hNpr2 GloSensor cGMP luminescence, CNP-stimulated; calls by dose curve; note: nearly all actives have a fitted effect of over 70% in size
# FLuc inh counter – FLuc enzyme inhibition, Npr1 counter-screen; hit rate 0.7% among 1,400; Potency, µM (top dose mostly 57.6 µM), for the others: at the highest dose activity change, negative = inhibition, most hits filed as inhibitors; purified FLuc enzyme, luminescence, Km substrate; shares compounds with hNpr1 antagonist; note: 0% is about no effect
# GloSensor cGMP – counter-screen for Npr1 antagonists: GloSensor control cell line; hit rate 69% among 1,400; HEK293 GloSensor cGMP, SNP-stimulated, luminescence; shares compounds with hNpr1 antagonist; Potency, µM (series often up to 57.6 µM), without a hit: top-dose activity change, negative = inhibition, actives largely listed as inhibitors; calls by dose curve; note: % is set by controls: 0 for no effect and ±100 for the full control effect; nearly all actives have a fitted effect of over 70% in size
# Active calls of the source: *; i = inactive; ? = inconclusive; · = not tested or not shown; [ ] = remark or other dose. Unless noted, calls come from the whole dose curve; as a rule, active = well fitted curve in the direction sought with a large enough effect; inconclusive = small, poorly fitted or top-dose-only effect, or another doubt; inactive = no such curve, though single readings can be large; an effect the other way counts as inactive or inconclusive. Potency is the fitted concentration of half-maximal effect.
SMILES,hNpr1 antagonist,3T3 cytotox,HEK cytotox,FLuc inh,GPT2 inhibitor,NPR1 antag cnf,Npr2 selectivity,FLuc inh counter,GloSensor cGMP
O=C(c1nnn2c1COC(c1ccc(Cl)cc1)C2)N1CCN(C(=O)c2c(F)cccc2F)CC1 (configuration not stated),?,?,?,i,i,?,?,0%,?
COc1cccc(N2CCN(C(=O)c3cc4n(n3)CC(c3ccc(Cl)cc3)OC4)CC2)c1 (configuration not stated),16µM*,?,?,i,3%,27µM*,?,-4%,?
Cc1ccc(NC(=O)Cn2ccn3nc(-c4ccc(F)cc4)c(CO)c3c2=O)c(C)c1,0%,?,?,i,?,·,·,·,·
COc1ccc(CC(=O)NC2CCN(c3cc(-c4ccc(Cl)cc4)[nH]n3)CC2)cc1OC,18µM*,?,40µM*,i,3%,24µM*,22µM*,-1%,24µM*
CCNC(=O)N1CCC(Cc2ccc(C(=O)NCCc3c[nH]c4ccccc34)cc2)CC1,14µM*,18µM*,25µM*,i,-19%,24µM*,24µM*,-12%,27µM*
CC1=NS(=O)(=O)N(C)C=C1C(=O)OCc1noc(-c2cccs2)n1,10µM*,?,?,i,i,22µM*,19µM*,-2%,22µM*
O=C(c1ccc(F)c(Cl)c1)N1CCC(Cc2nc(-c3cnccn3)no2)CC1,?,32µM*,?,i,i,22µM*,?,0%,19µM*
CN1CC(C(=O)N2CCC(c3ccccc3)CC2)NC1=O (configuration not stated),·,-1%[138 µM],i,·,-1%[88.5 µM],·,·,·,·
CS(=O)(=O)Nc1ccc(C2(C(=O)NCc3ccc(F)cc3)CCCCC2)cc1,3%,-12%,-8%,i,-5%,·,·,·,·
O=C(Nc1cccnc1)c1nc2c(o1)CCN(Cc1ccc(F)cc1F)CC2,32µM*,?,?,i,3%[88.5 µM],40µM*,40µM*,-24%[86.2 µM],35µM*
CCOc1ccc(C(=O)N2CCN(c3cc(-c4ccc(Cl)cc4)[nH]n3)CC2)cc1,13µM*,?,?,i,-4%,22µM*,19µM*,-3%,15µM*
Cc1nn2c(c1-c1ccccc1Oc1ccccc1)N(Cc1cccc(O)c1)CCC2,2.5µM*,14µM*,22µM*,i,-13%[88.5 µM],11µM*,25µM*,0%[86.2 µM],11µM*
CC(=O)Nc1ccc(C(=O)N2CCC3(CC2)N=C(c2ccc(Br)cc2)NO3)cc1,13µM*,-22%,?,i,i,19µM*,15µM*,-4%,15µM*
COc1ccc([S+](=O)([O-])N2CCC3(CC2)OCCN(CC2CC2)C3=O)cc1,?,?,?,i,-13%[88.5 µM],31µM*,?,-1%[86.2 µM],31µM*
COc1cccc(CC(=O)N2CCN(C(=O)c3nnn4c3COC(c3ccc(C)cc3)C4)CC2)c1 (configuration not stated),?,-7%,?,i,i,24µM*,?,4%,?
COc1ccc(-c2noc(CC3CCN(C(=O)COc4ccc(C)cc4)CC3)n2)cc1,6.3µM*,?,?,i,i,7.7µM*,8.6µM*,-12%,8.6µM*
COc1ccc(C(=O)Nc2ccc(-c3noc([C@@H]4CCCN4Cc4ccc(F)cc4)n3)cn2)cc1,11µM*,?,?,i,1%,14µM*,17µM*,-22%,12µM*
Cn1cc(C(=O)N2CCC3(CCN(C4CCOCC4)CC3)C(CO)C2)cn1 (configuration not stated),5%,0%,?,i,4%,·,·,·,·
C[S+](=O)([O-])c1ccc(-c2nc(C(=O)NCCc3ccc(Cl)cc3)n3ccccc23)cc1,·,-4%,-11%,·,-19%,·,·,·,·
O=C(C1CC=CC1)N1CCC2(CC1)N(Cc1ccccc1)C(=O)CS2(=O)=O,·,-9%,1%,·,i,·,·,·,·
CC(C)CCN1CCn2c(nnc2-c2cccnc2)C1,0%[70.6 µM],1%[138 µM],i,i,-1%[88.5 µM],·,·,·,·
O=C(Nc1ccc(Cl)cc1)c1nc2c(o1)CCN(Cc1cccc(F)c1)CC2,7.9µM*,?,?,i,-4%[88.5 µM],11µM*,16µM*,-23%[86.2 µM],11µM*
O=C(NCc1ccc(F)cc1)C1CCN(c2ccnc3ccnn23)CC1,·,?,?,·,0%,·,·,·,·
CN1C[C@@H](NC(=O)c2ccc3c(c2)OCO3)C[C@H]1c1nc(-c2ccc(Cl)cc2)no1,35µM*,79µM*,50µM*,i,0%[88.5 µM],28µM*,31µM*,-28%[86.2 µM],25µM*
Fc1ccc2oc([C@H]3CCN(Cc4ccc(F)c(F)c4)C3)nc2c1,2%[70.6 µM],-26%[138 µM],?,i,-13%[88.5 µM],·,·,·,·
COc1ccccc1Nc1ccnc(N2CCC(NC(=O)c3ccc(F)cc3)CC2)n1,·,-28%,-29%,·,i,·,·,·,·
Cc1cnc(C(=O)N2CCCC2c2nc(CCOCC3CCCC3)no2)cn1 (configuration not stated),?,-14%,-13%,i,-15%,-23%,-17%,-2%,-2%
O=C(NCc1ccccc1Cl)c1cc2n(n1)CC(c1ccc(Cl)cc1)OC2 (configuration not stated),?,?,?,i,?,?,?,-2%,?
CC1=NS(=O)(=O)N(C)C=C1C(=O)OCc1noc(-c2ccccc2C)n1,10µM*,?,?,i,i,11µM*,17µM*,-11%,11µM*
Cn1ncc2c(C(=O)NCCc3ccc(Cl)cc3)cc(-c3ccc(Cl)cc3)nc21,·,?,-18%,·,-13%,·,·,·,·
